This is an account of results in PubChem BioAssay (NCI).

The structures appear in SMILES notation. Compounds without any hit were thinned out: in the full panel of roughly 83,000, 20% have a hit.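 Activity criterion: percent growth below 10, measured after cells in 96-well plates were exposed to a single compound concentration for 48 hours.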 A number with no mark means an inactive call. Active and inactive are the calls of the source.

Holding throughout (experiment): NCI-60 one-dose screen, 48 h (100 = growth as untreated, 0 = no growth, -100 = all killed)
The test system of one experiment is NCI-H23 lung. To be noted: 10 µM unless noted.
For a further experiment, the system named is NCI-H226 lung. As to conditions: 10 µM unless noted.
The next experiment relates to NCI-H322M lung. To be noted: 10 µM unless noted.
The next experiment has as its system HOP-62 NSCLC. To be noted: 10 µM unless noted.
The next experiment has as its system NCI-H460 lung. To be noted: 10 µM unless noted.
A further experiment concerns HOP-92 NSCLC. To be noted: 10 µM unless noted.
A further experiment relates to NCI-H522 lung. As to conditions: 10 µM unless noted.
Another experiment relates to A549/ATCC NSCLC. As to conditions: 10 µM unless noted.
The subject of another experiment is 786-0 renal. To be noted: 10 µM unless noted.
The next experiment deals with COLO 205 colon. As to conditions: 10 µM unless noted.
A further experiment relates to DU-145 prostate. To be noted: 10 µM unless noted.
The subject of another experiment is K-562 leukemia. To be noted: 10 µM unless noted.
A further experiment deals with MALME-3M melanoma. To be noted: 10 µM unless noted.
The next experiment deals with MDA-MB-231 breast. To be noted: 10 µM unless noted.
A further experiment concerns RXF 393 renal. As to conditions: 10 µM unless noted.
A further experiment has as its system SF-268 CNS. As to conditions: 10 µM unless noted.
Another experiment concerns SF-295 CNS. As to conditions: 10 µM unless noted.
In another experiment the test system is SF-539 CNS. To be noted: 10 µM unless noted.
In a further experiment the test system is UACC-257 melanoma. To be noted: 10 µM.
The next experiment concerns M14 melanoma. To be noted: 10 µM unless noted.

On to `COc1ccc(C2CC(=O)Nc3c2c(C)nn3-c2nc3ccccc3[nH]2)cc1OC` (stereo not given), for which the growth in the experiment with NCI-H23 lung is 48.7%; with NCI-H226 lung, 58.7%; in the experiment on NCI-H322M lung, 75.9%; in the experiment with HOP-62 NSCLC, 67.8%; in the experiment with NCI-H460 lung, 63.7%; in the experiment with HOP-92 NSCLC, 89.3%. Besides, the growth in the experiment on NCI-H522 lung was 98.2%; in the experiment on A549/ATCC NSCLC, 61.1%; in the experiment with 786-0 renal it was 87.5%; in the experiment with COLO 205 colon it was 106%; with DU-145 prostate, 86.6%; with K-562 leukemia, 63%. In addition, the growth in the experiment on MALME-3M melanoma was 38.5%; in the experiment on MDA-MB-231 breast it was 87.1%; in the experiment with RXF 393 renal it was 12.2%; in the experiment with SF-268 CNS, 69.9%; in the experiment with SF-295 CNS, -9% (active); in the experiment on SF-539 CNS it was 97.7%. Moreover, the results for the growth with UACC-257 melanoma and in the experiment on M14 melanoma were 89% and 48.1%, respectively.
Turning to `COc1ccc(-n2c(C)cc(-c3ccccc3)c2C)cc1`, the growth in the experiment on NCI-H23 lung was 33.9%; in the experiment on NCI-H226 lung it was 57.3%; in the experiment on NCI-H322M lung it was 93.5%; in the experiment with HOP-62 NSCLC, 82.4%; in the experiment with NCI-H460 lung, 46.8%; with HOP-92 NSCLC it was 24.6%. Also, the growth in the experiment with NCI-H522 lung was 29.5%; with A549/ATCC NSCLC, 40.7%; in the experiment with 786-0 renal, 35%; with COLO 205 colon, 39.4%; in the experiment with DU-145 prostate, 73.9%; in the experiment with K-562 leukemia it was 15.6%. The growth is 36.9% in the experiment on MALME-3M melanoma; 6.48% (active) in the experiment with MDA-MB-231 breast; 10.1% in the experiment on RXF 393 renal; 75.5% in the experiment with SF-268 CNS; 34.1% in the experiment with SF-295 CNS; 62% in the experiment on SF-539 CNS. Also, the growth with UACC-257 melanoma is 40.3%; in the experiment with M14 melanoma, 15.9%.
On to `COc1cc(NCCN=C(N)NC(N)=NC(C)C)c2ncccc2c1`, for which the growth with NCI-H23 lung was 44.7%; in the experiment on NCI-H226 lung, 94.7%; in the experiment on NCI-H322M lung, 47.4%; with HOP-62 NSCLC, 94.8%; in the experiment with NCI-H460 lung it was 82.1%; in the experiment on HOP-92 NSCLC it was 33.2%. In addition, the growth with NCI-H522 lung was -3.01% (active); with A549/ATCC NSCLC, 91.4%; with 786-0 renal it was 105%; in the experiment on COLO 205 colon, 20.4%; in the experiment on DU-145 prostate it was 103%; in the experiment with K-562 leukemia it was 55.5%. Further, the growth in the experiment on MALME-3M melanoma is -11% (active); in the experiment on MDA-MB-231 breast, 69.3%; with RXF 393 renal, 101%; in the experiment with SF-268 CNS it was 45.1%; in the experiment on SF-295 CNS, 108%; in the experiment with SF-539 CNS it was 6.08% (active). Further, the figures for the growth in the experiment with UACC-257 melanoma and in the experiment with M14 melanoma were 72.1% and 88.6%, respectively.
`COc1ccc(C(=O)c2cc(OC)c(OC)c(OC)c2)cc1/C=C/C(=O)c1ccc(O)cc1`: the growth is 18.5% with NCI-H23 lung; 58.5% with NCI-H226 lung; 70.7% in the experiment with NCI-H322M lung; 88.9% with HOP-62 NSCLC; 9.99% (active) in the experiment with NCI-H460 lung; 42.8% in the experiment with HOP-92 NSCLC. The growth was -79.3% (active) in the experiment on NCI-H522 lung; 68.9% with A549/ATCC NSCLC; 26.4% with 786-0 renal; 54.3% with COLO 205 colon; 26.4% with DU-145 prostate; 19% in the experiment with K-562 leukemia. Besides, the growth was 91.6% with MALME-3M melanoma; 35% with MDA-MB-231 breast; 35.1% in the experiment with RXF 393 renal; 12.8% in the experiment on SF-268 CNS; 29.9% with SF-295 CNS; 0.251% (active) in the experiment on SF-539 CNS. The growth was 36% in the experiment with UACC-257 melanoma and 15.8% with M14 melanoma.
Take `NS(=O)(=O)c1ccc(CN2C(=O)c3cccc4cccc(c34)C2=O)cc1`: the growth in the experiment on NCI-H23 lung is 107%; in the experiment on NCI-H226 lung, 86.1%; in the experiment on NCI-H322M lung, 93%; with HOP-62 NSCLC, 81.8%; with NCI-H460 lung, 110%; with HOP-92 NSCLC it was 82.7%. For the same compound, the growth in the experiment on NCI-H522 lung was 89.9%; with A549/ATCC NSCLC it was 92.1%; with 786-0 renal it was 99.2%; with COLO 205 colon, 99.4%; in the experiment on DU-145 prostate, 105%; in the experiment on K-562 leukemia it was 96%. Moreover, the growth in the experiment with MALME-3M melanoma is 112%; in the experiment on MDA-MB-231 breast, 94.3%; in the experiment on RXF 393 renal, 97.6%; in the experiment with SF-268 CNS, 92.4%; in the experiment with SF-295 CNS, 110%; with SF-539 CNS it was 88.8%. The growth was 103% in the experiment on UACC-257 melanoma and 105% with M14 melanoma.
`COc1ccc(NC(=O)c2cc3ccccc3nc2Nc2cc(OC)c(OC)c(OC)c2)cc1`: the growth in the experiment on NCI-H23 lung is 59.6%; in the experiment with NCI-H226 lung, 54.5%; with NCI-H322M lung, 90.2%; with HOP-62 NSCLC, 84.1%; in the experiment on NCI-H460 lung, 50.3%; in the experiment on HOP-92 NSCLC it was 54.7%. The growth in the experiment with NCI-H522 lung is 57.2%; in the experiment on A549/ATCC NSCLC it was 50.4%; with 786-0 renal, 58%; in the experiment with COLO 205 colon it was 76.7%; with DU-145 prostate, 66.3%; in the experiment on K-562 leukemia, 50.6%. Also, the growth is 132% with MALME-3M melanoma; 54.1% in the experiment on MDA-MB-231 breast; 60.5% in the experiment on RXF 393 renal; 66.6% in the experiment with SF-268 CNS; 65.5% in the experiment with SF-295 CNS; 68.3% with SF-539 CNS. Besides, the growth was 83.6% with UACC-257 melanoma and 55.1% with M14 melanoma.
Turning to `COc1ccc(/C=C\c2cc(OC)c(OC)c(OC)c2)c(NS(=O)(=O)c2ccc(C(C)(C)C)cc2)c1O`, the growth in the experiment on NCI-H23 lung is 23.5%; in the experiment with NCI-H226 lung, 44.9%; in the experiment with NCI-H322M lung it was 64%; in the experiment with HOP-62 NSCLC it was 81.9%; in the experiment on NCI-H460 lung, 8.21% (active); with HOP-92 NSCLC it was 10.8%. The growth in the experiment on NCI-H522 lung was -7.56% (active); in the experiment with A549/ATCC NSCLC it was 27.4%; with 786-0 renal it was 24.4%; in the experiment on COLO 205 colon, 1.63% (active); in the experiment with DU-145 prostate, -0.37% (active); with K-562 leukemia it was 13.2%. The growth was 108% in the experiment on MALME-3M melanoma; 8.45% (active) in the experiment on MDA-MB-231 breast; 22.6% in the experiment on RXF 393 renal; 24.5% in the experiment on SF-268 CNS; 16.9% in the experiment on SF-295 CNS; 2.6% (active) in the experiment with SF-539 CNS. In addition, the values for the growth in the experiment with UACC-257 melanoma and in the experiment with M14 melanoma were 65.7% and 14.9%, respectively.
